# Test results published in PubChem BioAssay AID1159580 (chemical genetic matrix, 2015).
# Screen size: about 5,500 compounds; about 2,000 (36%) were called active. Roughly 18% stayed inconclusive and do not appear here. Some of the results follow. A number with no mark means an inactive call. Cut-off read from the data, not from the text of the source: active = normalized growth mostly below about 0.91 (no sharp cut-off); inconclusive = no clear call, values can overlap the other calls; inactive = mostly above about 0.92.
# Experiment: chemical genetic growth profiling, strain panel (AID 1159580);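 note: tested at 20 µM; growth read once vehicle control cultures reached saturation at 30 °C; 1 = growth at the plate median or of vehicle wells; lower values mean less growth of the strain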
# Details: growth OD
smiles,measurement,setting,value
O=c1oc2c(O)c(O)cc3c(=O)oc4c(O)c(O)cc1c4c23,normalized growth,"S. cerevisiae deletion strains, locus YJR075W, strain HOC1, active compounds read low",0.684 (active)
same,normalized growth,"S. cerevisiae deletion strains, locus YKL009W, strain mrt4, active compounds read low",0.978
same,normalized growth,"S. cerevisiae deletion strains, locus YKL068W, active compounds read low",0.994
same,normalized growth,"S. cerevisiae deletion strains, locus YKL085W, strain MDH1 (second series), active compounds read low",0.972
same,normalized growth,"S. cerevisiae deletion strains, locus YKL085W, strain MDH1, active compounds read low",0.972
same,normalized growth,"S. cerevisiae deletion strains, locus YKL160W, strain elf1, active compounds read low",0.82 (active)
same,normalized growth,"S. cerevisiae deletion strains, locus YKL190W, strain CNB1, active compounds read low",0.712 (active)
same,normalized growth,"S. cerevisiae deletion strains, locus YKR001C, strain vps1, active compounds read low",0.54 (active)
same,normalized growth,"S. cerevisiae deletion strains, locus YKR026C, strain gcn3, active compounds read low",0.992
same,normalized growth,"S. cerevisiae deletion strains, locus YKR091W, strain srl3, active compounds read low",0.924 (active)
same,normalized growth,"S. cerevisiae deletion strains, locus YLL001W, strain dnm1, active compounds read low",0.747 (active)
same,normalized growth,"S. cerevisiae deletion strains, locus YLL026W, active compounds read low",0.686 (active)
same,normalized growth,"S. cerevisiae deletion strains, locus YLL041C, strain sdh2, active compounds read low",0.904 (active)
same,normalized growth,"S. cerevisiae deletion strains, locus YLR027C, strain aat2, active compounds read low",0.772 (active)
same,normalized growth,"S. cerevisiae deletion strains, locus YLR039C, strain RIC1, active compounds read low",0.407 (active)
same,normalized growth,"S. cerevisiae deletion strains, locus YLR058C, strain SHM2, active compounds read low",0.578 (active)
same,normalized growth,"S. cerevisiae deletion strains, locus YLR102C, strain apc9, active compounds read low",0.933
same,normalized growth,"S. cerevisiae deletion strains, locus YLR113W, strain HOG1, active compounds read low",0.981
same,normalized growth,"S. cerevisiae deletion strains, locus YLR221C, strain rsa3, active compounds read low",0.717 (active)
same,normalized growth,"S. cerevisiae deletion strains, locus YLR258W, strain gsy2, active compounds read low",0.747 (active)
same,normalized growth,"S. cerevisiae deletion strains, locus YLR262C, strain YPT6 (second series), active compounds read low",0.648 (active)
same,normalized growth,"S. cerevisiae deletion strains, locus YLR262C, strain YPT6, active compounds read low",0.556 (active)
same,normalized growth,"S. cerevisiae deletion strains, locus YLR268W, strain sec22, active compounds read low",0.356 (active)
same,normalized growth,"S. cerevisiae deletion strains, locus YLR320W, strain mms22, active compounds read low",0.617 (active)
same,normalized growth,"S. cerevisiae deletion strains, locus YLR330W, strain CHS5, active compounds read low",0.584 (active)
same,normalized growth,"S. cerevisiae deletion strains, locus YLR342W, strain FKS1 (second series), active compounds read low",0.401 (active)
same,normalized growth,"S. cerevisiae deletion strains, locus YLR342W, strain FKS1, active compounds read low",0.628 (active)
same,normalized growth,"S. cerevisiae deletion strains, locus YLR357W, strain rsc2, active compounds read low",0.627 (active)
same,normalized growth,"S. cerevisiae deletion strains, locus YLR370C, strain arc18, active compounds read low",0.422 (active)
same,normalized growth,"S. cerevisiae deletion strains, locus YLR371W, strain rom2, active compounds read low",0.605 (active)
same,normalized growth,"S. cerevisiae deletion strains, locus YLR384C, strain iki3, active compounds read low",0.724 (active)
same,normalized growth,"S. cerevisiae deletion strains, locus YLR418C, strain cdc73, active compounds read low",0.366 (active)
same,normalized growth,"S. cerevisiae deletion strains, locus YML016C, strain PPZ1, active compounds read low",0.626 (active)
same,normalized growth,"S. cerevisiae deletion strains, locus YML032C, strain rad52, active compounds read low",0.66 (active)
same,normalized growth,"S. cerevisiae deletion strains, locus YML120C, strain ndi1, active compounds read low",0.581 (active)
same,normalized growth,"S. cerevisiae deletion strains, locus YML124C, strain tub3, active compounds read low",0.778 (active)
same,normalized growth,"S. cerevisiae deletion strains, locus YMR058W, strain fet3, active compounds read low",0.848 (active)
same,normalized growth,"S. cerevisiae deletion strains, locus YMR078C, strain ctf18, active compounds read low",0.875 (active)
same,normalized growth,"S. cerevisiae deletion strains, locus YMR125W, strain sto1, active compounds read low",1
same,normalized growth,"S. cerevisiae deletion strains, locus YMR129W, active compounds read low",0.886 (active)
same,normalized growth,"S. cerevisiae deletion strains, locus YMR205C, strain PFK2, active compounds read low",0.685 (active)
same,normalized growth,"S. cerevisiae deletion strains, locus YMR223W, strain ubp8, active compounds read low",0.612 (active)
same,normalized growth,"S. cerevisiae deletion strains, locus YMR231W, strain pep5, active compounds read low",0.728 (active)
same,normalized growth,"S. cerevisiae deletion strains, locus YMR263W, strain SAP30, active compounds read low",0.616 (active)
same,normalized growth,"S. cerevisiae deletion strains, locus YMR307W, strain GAS1, active compounds read low",0.731
same,normalized growth,"S. cerevisiae deletion strains, locus YNL067W, strain RPL9B, active compounds read low",0.572 (active)
same,normalized growth,"S. cerevisiae deletion strains, locus YNL071W, strain lat1, active compounds read low",0.86 (active)
same,normalized growth,"S. cerevisiae deletion strains, locus YNL128W, strain TEP1, active compounds read low",0.558 (active)
same,normalized growth,"S. cerevisiae deletion strains, locus YNL153C, strain GIM3, active compounds read low",0.492 (active)
same,normalized growth,"S. cerevisiae deletion strains, locus YNL183C, strain NPR1, active compounds read low",0.922
same,normalized growth,"S. cerevisiae deletion strains, locus YNL209W, strain ssb2, active compounds read low",0.444 (active)
same,normalized growth,"S. cerevisiae deletion strains, locus YNL233W, strain BNI4, active compounds read low",0.594 (active)
same,normalized growth,"S. cerevisiae deletion strains, locus YNL248C, strain rpa49, active compounds read low",0.912
same,normalized growth,"S. cerevisiae deletion strains, locus YNL250W, strain rad50, active compounds read low",0.947
same,normalized growth,"S. cerevisiae deletion strains, locus YNL271C, strain bni1, active compounds read low",0.885 (active)
same,normalized growth,"S. cerevisiae deletion strains, locus YNL298W, strain CLA4, active compounds read low",0.907 (active)
same,normalized growth,"S. cerevisiae deletion strains, locus YNL307C, strain MCK1, active compounds read low",0.787 (active)
same,normalized growth,"S. cerevisiae deletion strains, locus YNL322C, strain KRE1 (second series), active compounds read low",0.685 (active)
same,normalized growth,"S. cerevisiae deletion strains, locus YNR049C, strain mso1, active compounds read low",0.896 (active)
same,normalized growth,"S. cerevisiae deletion strains, locus YNR052C, strain pop2, active compounds read low",0.365 (active)
same,normalized growth,"S. cerevisiae deletion strains, locus YOL012C, strain htz1",0.268
same,normalized growth,"S. cerevisiae deletion strains, locus YOL147C, strain pex11, active compounds read low",0.658 (active)
same,normalized growth,"S. cerevisiae deletion strains, locus YOR001W, strain rrp6, active compounds read low",0.735 (active)
same,normalized growth,"S. cerevisiae deletion strains, locus YOR061W, strain CKA2, active compounds read low",0.618 (active)
same,normalized growth,"S. cerevisiae deletion strains, locus YOR069W, strain VPS5, active compounds read low",0.69 (active)
same,normalized growth,"S. cerevisiae deletion strains, locus YOR070C, strain gyp1, active compounds read low",0.593 (active)
same,normalized growth,"S. cerevisiae deletion strains, locus YOR080W, strain dia2, active compounds read low",0.638 (active)
same,normalized growth,"S. cerevisiae deletion strains, locus YOR083W, strain WHI5, active compounds read low",0.717 (active)
same,normalized growth,"S. cerevisiae deletion strains, locus YOR106W, strain vam3, active compounds read low",0.507 (active)
same,normalized growth,"S. cerevisiae deletion strains, locus YOR136W, strain idh2, active compounds read low",0.796 (active)
same,normalized growth,"S. cerevisiae deletion strains, locus YOR144C, strain elg1, active compounds read low",0.68 (active)
same,normalized growth,"S. cerevisiae deletion strains, locus YOR184W, strain ser1, active compounds read low",0.538 (active)
same,normalized growth,"S. cerevisiae deletion strains, locus YOR231W, strain MKK1, active compounds read low",0.972
same,normalized growth,"S. cerevisiae deletion strains, locus YOR265W, strain rbl2, active compounds read low",0.771 (active)
same,normalized growth,"S. cerevisiae deletion strains, locus YOR270C, strain vph1, active compounds read low",0.467 (active)
same,normalized growth,"S. cerevisiae deletion strains, locus YOR290C, strain snf2, active compounds read low",0.167 (active)
same,normalized growth,"S. cerevisiae deletion strains, locus YOR316C, strain cot1, active compounds read low",0.852 (active)
same,normalized growth,"S. cerevisiae deletion strains, locus YPL051W, strain arl3, active compounds read low",0.627 (active)
same,normalized growth,"S. cerevisiae deletion strains, locus YPL055C, strain LGE1, active compounds read low",0.624 (active)
same,normalized growth,"S. cerevisiae deletion strains, locus YPL078C, strain atp4, active compounds read low",0.767 (active)
same,normalized growth,"S. cerevisiae deletion strains, locus YPL106C, strain sse1, active compounds read low",0.809 (active)
same,normalized growth,"S. cerevisiae deletion strains, locus YPL240C, strain hsp82, active compounds read low",0.864 (active)
same,normalized growth,"S. cerevisiae deletion strains, locus YPL241C, strain CIN2, active compounds read low",0.816 (active)
same,normalized growth,"S. cerevisiae deletion strains, locus YPL256C, strain CLN2, active compounds read low",1.01
same,normalized growth,"S. cerevisiae deletion strains, locus YPR119W, strain clb2, active compounds read low",0.947
same,normalized growth,"S. cerevisiae deletion strains, locus YPR141C, strain kar3, active compounds read low",0.987
same,normalized growth,"S. cerevisiae deletion strains, locus YPR163C, strain tif3, active compounds read low",0.876 (active)
same,normalized growth,"S. cerevisiae deletion strains, locus YPR167C, strain met16, active compounds read low",0.725 (active)
same,normalized growth,"S. cerevisiae deletion strains, strain wtn01, active compounds read low",0.511 (active)
same,normalized growth,"S. cerevisiae strains, strain wild type, active compounds read low",0.605 (active)
